Bioassay records: PubChem BioAssay, Sanford-Burnham Center for Chemical Genomics
Most compounds without a hit are left out; they make up all but 4% or so of the library.
NALP3 yeast inh: blocks the NALP3 inflammasome reconstituted in yeast. Yeast reconstituted NLRP3/ASC/caspase-1, beta-gal luminescence, 24 h. inhibition, % at 10 µM. 330,000 compounds, 0.39% hits;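 active = inhibition of 50% or more; inactive = inhibition below 50%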
TIM10 inh: inhibits growth of TIM10 yeast strain | AID 463195 | inhibition, % at 10 µM | 330,000 compounds, 1.4% hits | S. cerevisiae TIM10 strain growth, BacTiter-Glo luminescence, 24 h;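 active = inhibition of 40% or more at the single tested concentration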;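 also: wild-type TIM10 isogenic control strain grown at permissive 25 °C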
tim23-1 inh: growth inhibitors of tim23-1 mutant yeast | S. cerevisiae tim23-1 growth, BacTiter-Glo luminescence, 24 h | inhibition, % at 20 µM | 330,000 compounds, 1.3% hits;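 active = growth inhibition of the mutant yeast at or above 50%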;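 also: temperature-sensitive mutant grown at 25 °C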
NALP1 inh: blocks the NALP1 inflammasome reconstituted in yeast | S. cerevisiae NALP1/ASC/caspase-1 growth, X-gal OD620, 72 h | 280,000 compounds, 0.61% hits | inhibition, % at 10 µM | AID 2071; in the data active = inhibition mostly above about 24%, no sharp cut-off; inactive = mostly below about 32%
tim10-1 inh: tim10-1 yeast growth inhibition; 330,000 compounds, 2.2% hits; AID 463190; inhibition, % at 20 µM; S. cerevisiae tim10-1 ts strain growth, BacTiter-Glo, 24 h;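 active = inhibition of at least 40%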;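 also: mutant grown at 25 °C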
tim10-1 conf: confirmation of tim10-1 mutant yeast growth inhibitors | inhibition, % at 20 µM | S. cerevisiae tim10-1 ts strain growth, BacTiter-Glo, 24 h | shares compounds with tim10-1 inh | 7,400 compounds, 56% hits | AID 463213;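 active = inhibition of yeast growth at or above a set limit in either of two repeat tests at 20 µM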;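 also: tim10-1 mutant grown at permissive 25 °C to find synthetic lethal compounds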
Of the large screens only hits and unclear results are named; the others gave an inactive call (follow-up assays come after a bar, where shown).

COc1ccc(NC(=O)c2ccc3ccccc3c2OC)cc1	none (no result: NALP1 inh)
CCN1C(=O)[C@@H]2[C@H](C1=O)[C@@H]1C(=O)Nc3ccccc3C(=O)N1[C@@H]2c1cccc(Cl)c1	none
Cc1ccc(C2CC(c3cccs3)=NN2C(=O)c2ccco2)o1 (centres undefined)	none
CCN1C(=O)[C@H]2[C@@H](c3ccc(C)cc3)N3C(=O)N(c4ccccc4)C(=O)[C@@]3(C)[C@H]2C1=O	none
Cc1nc2ccccc2c2oc(C(=O)N3CCC(C)CC3)cc12	tim10-1 inh 46.2 | tim10-1 conf inactive
O=C(CN1C(=O)COc2ccc(S(=O)(=O)N3CCCC3)cc21)NCc1ccccn1	none (no result: NALP1 inh)
CC(OC(=O)CC1CC2CCC1C2)C(=O)Nc1cccc(S(=O)(=O)N2CCOCC2)c1 (centres undefined)	none (no result: NALP1 inh)
CC1=CC(C)(C)N(C(=O)c2ccccc2)c2ccccc21	none
C[C@@H]1CC=C[C@H]2[C@H]1C(=O)N(Cc1ccccc1)[C@H]2c1ccoc1	tim10-1 inh 50 | tim10-1 conf 34
COc1ccc(N2CCN(Cc3nc(N)nc(N4CCCc5ccccc54)n3)CC2)cc1	tim10-1 inh 40 | tim10-1 conf inactive
CCS(=O)(=O)N1Cc2ccccc2CC1C(=O)NCC12CC3CC(CC(C3)C1)C2 (centres undefined)	tim10-1 inh 40 | tim10-1 conf inactive
CC(C)OCCCn1c(-c2ccc(Br)cc2)c[nH]c1=S	tim10-1 inh 43 | tim10-1 conf inactive
CCCOc1cccc(-c2cc(-c3n[nH]c(=S)n3CC)c3ccccc3n2)c1	tim10-1 inh 43 | tim10-1 conf 32
CC(=O)N(C(C)=O)C1=C(C#N)C2(CCCCC2)Cc2ccccc21	tim10-1 inh 47 | tim10-1 conf 34
Cc1ccc(OCCCCN2CCCCC2)c(C)c1	none
Cc1ccc(S(=O)(=O)N(Cc2ccccc2)c2ccccc2C(=O)N2CCCCC2)cc1	none
Cc1cc(C)nc(NC(=O)c2cc(-c3ccc(C)s3)nc3ccccc23)c1	none
CC1CCCCN1C(=O)/C(=C\c1ccccc1)c1ccccc1 (centres undefined)	tim10-1 inh 42 | tim10-1 conf 31
Cc1cccc(NC(=O)CN(C)C(=O)C2CC2)c1C	none (no result: NALP1 inh)
COc1ccc(Br)cc1CSC(=N)N	none
C/C(=N\NC(=O)c1cc2c(s1)CCC(C)C2)c1ccncc1 (centres undefined)	tim10-1 inh 54 | tim10-1 conf 32
O=C(NCCOc1ccccc1)C1Nc2ccc(C(F)(F)F)cc2C2c3ccccc3CC12 (centres undefined)	none (no result: NALP1 inh)
FC(F)(F)c1nc(N2CCCC2)ncc1-c1nnnn1-c1ccc(Cl)cc1	tim10-1 inh 40.4 | tim10-1 conf inactive
CCOC(=O)C1(Cc2ccc(OC)cc2)CCN(C(=O)c2cc3ccccc3[nH]2)CC1	tim10-1 inh 41 | tim10-1 conf inactive
CC(Cn1cncn1)C(=O)N1CCN(S(=O)(=O)c2ccccc2)CC1 (centres undefined)	none
Nc1c(C(=O)NCc2ccc3c(c2)OCO3)c2nc3ccccc3nc2n1CCCN1CCOCC1	tim10-1 inh 44 | tim10-1 conf inactive
CC(C)N1C(=O)C(Cc2nc3ccccc3c(=O)n2-c2ccccc2)c2ccccc21 (centres undefined)	none
Cc1ccc(CC(=O)Nc2ccc(S(=O)(=O)Nc3ncccn3)cc2)cc1	none
CC(=O)Nc1cccc(NC(=O)CCNC(=O)c2ccccc2)c1	none (no result: NALP3 yeast inh, TIM10 inh, tim23-1 inh, tim10-1 inh)
Cc1cc(C)cc(NC(=O)c2ccc(Cn3nc(C)c(Cl)c3C)o2)c1	tim10-1 inh 41 | tim10-1 conf 30
Cc1nn(Cc2ccc([N+](=O)[O-])cc2)c(=O)n1N(C)c1ncc(C(F)(F)F)cc1Cl	tim10-1 inh 43 | tim10-1 conf 27
CC1(C)CCCN(C(=O)c2ccc3c(c2NCCO)C(=O)c2ccccc2C3=O)C1	tim10-1 inh 43.0 | tim10-1 conf inactive
C=CCN1C(=O)C(CC(=O)NCC)SC1=Nc1ccccc1OC (centres undefined)	none (no result: NALP1 inh)
C[C@H](CO)N1C[C@H](C)[C@@H](CN(C)S(C)(=O)=O)Oc2ccc(NC(=O)NC3CCCCC3)cc2C1=O	none (no result: NALP1 inh)
COc1cc([N+](=O)[O-])ccc1NC(=O)CSc1nccn1C	none
CCc1sc(C(=O)Nc2ccc(N3CCOCC3)cc2)cc1C	none (no result: NALP1 inh)
COc1ccc(NC(=O)CSc2ccc(C)cc2)cc1	none
Cc1sc2ncnc(N3CCN(CCOc4ccc(Cl)cc4)CC3)c2c1C	tim10-1 inh 45.2 | tim10-1 conf 31.6
Cc1ccc2c(c1)N(C(=O)CCC(=O)NCc1cccc(F)c1)CCO2	none
COc1ccccc1NC(=O)c1ccc(COc2ccccc2OC)o1	tim10-1 inh 41 | tim10-1 conf inactive
CCCOC(=O)c1ccc(Oc2c(-c3ccc(O)cc3O)n[nH]c2C)cc1	tim10-1 inh 55.3 | tim10-1 conf inactive
COc1ccc(Cl)cc1NC(=O)CN1CCC(n2nnc3cc(C)ccc32)CC1	none | tim10-1 conf inactive
COc1cccc(NC(=O)C2CCN(C(=O)NC3CCCCC3)CC2)c1	none
Cc1cc(C(=O)C(C)OC(=O)c2ccc(NC(=O)CC#N)cc2)c(C)n1-c1ccccc1 (centres undefined)	tim10-1 inh 42.3 (no result: NALP1 inh) | tim10-1 conf inactive
COc1cc(/C=C(\C#N)C(=O)c2ccc(O)c(O)c2)cc(I)c1O	none (no result: NALP1 inh)
O=[N+]([O-])c1cc(/C=N/O)ccc1Oc1cccc(Cl)c1	tim10-1 inh 61 | tim10-1 conf 55
CCOc1ccccc1NC1=C(Cl)C(=O)N(Cc2ccccc2)C1=O	tim10-1 inh 44 | tim10-1 conf inactive
O=C(NC(NNc1ccc([N+](=O)[O-])cc1)(C(F)(F)F)C(F)(F)F)c1ccccc1Cl	tim10-1 inh 47 | tim10-1 conf inactive
COc1ccccc1NC(=O)NNC(=O)CCc1ccccc1	none
COc1ccccc1N1CCN(S(=O)(=O)c2ccc(F)cc2)CC1	none
CN1C(=O)C(CC(=O)Nc2ccc(F)cc2)N(Cc2ccco2)C1=S (centres undefined)	none
COc1cccc(N=Nc2ccc3ccccc3c2O)c1	tim10-1 inh 46.0 | tim10-1 conf 31.0
O=C(NCC(=O)N1CCCC1)c1ccc(Cl)cc1	none (no result: NALP1 inh)
CC12CCC(=O)C=C1CCC1C2C(O)CC2(C)C1CCC2(O)C(=O)CO (centres undefined)	none
COC(=O)c1cc(S(=O)(=O)NCCN2CCN(c3ccccc3F)CC2)c[nH]1	none
COc1cc2ccccc2cc1C(=O)N(CCN(C)C)c1nc2ccc(Br)cc2s1	tim10-1 inh 54 | tim10-1 conf inactive
O=C(NCc1ccc(Cl)cc1)c1ccc(OCC2CCCO2)cc1 (centres undefined)	none
COc1cc(C(=O)NCC(c2cccnc2)N2CCN(c3ccc(F)cc3)CC2)cc(OC)c1OC (centres undefined)	none
CC(C)C(c1nnnn1C1CCCCC1)N1CCCc2ccccc21 (centres undefined)	tim10-1 inh 43.5 | tim10-1 conf inactive
N#Cc1ccc(CSc2nc(N)cc(N)n2)cc1	none
CN(CC(=O)Nc1cccc(S(=O)(=O)N2CCOCC2)c1)CC(=O)Nc1ccc(Cl)c(C(F)(F)F)c1	none (no result: NALP1 inh)
CCOC(=O)C1Nc2ccc(C(F)(F)F)cc2C2c3ccccc3CC12 (centres undefined)	tim10-1 inh 57 (no result: NALP1 inh) | tim10-1 conf 53
